Compounds with a hit are over-represented: about 3.6% of the library has one in this group of screens.
mHTT CaM bind – mutant huntingtin-calmodulin interaction inhibitors – biochemical, AlphaScreen, primary screen | AlphaScreen His-mHTT/GST-CaM binding, luminescence | 190,000 tested, 3.6% active | AID 1671202, 2021 | P42858 | inhibition, % at 15 µM;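 further: 0% = both proteins with DMSO and 100% = one protein alone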
Pf apPOL block – Pf-apPOL inhibitors, biochemical, fluorescence. Plasmodium falciparum apicoplast DNA polymerase (apPOL). Recombinant Pf-apPOL, molecular beacon fluorescence, 1.5 h. inhibition, % at 10 µM. 210,000 tested, 0.25% active
* marks the source's active call; other numbers are inactive results; . = no result shown. No stated cut-off is given here; in the data, active means inhibition above about 50%; inactive means the rest.

SMILES	mHTT CaM bind	Pf apPOL block
CN(C)c1ccc(CN2CCCC2c2nc(-c3cccnc3)no2)cc1 (stereo not drawn)	56*	-2
Nn1c(CO)n[nH]c1=S	-7	.
CCN1c2ccccc2-n2cccc2C12CCN(C(=O)Nc1cc(C)ccc1C)CC2	0	-2
COc1ccc(C2=CC(c3ccccc3)SC(N)=N2)cc1 (stereo not drawn)	11	.
Cc1ccccc1CN1CCCN(c2ncccc2-c2nc(C(C)C)no2)CC1	-66	-2
CCCc1ccc(S(=O)(=O)N2CCc3c(c(-c4nc(C)no4)nn3C)C2)cc1	9	-3
NC(=O)C1CN(S(=O)(=O)c2cccs2)CC12CCCCC2 (stereo not drawn)	-4	1
CC(C)C1C(=O)N(Cc2cn(Cc3ccco3)nn2)CCS(=O)(=O)N1Cc1ccc(-c2ccc(F)nc2)cc1 (stereo not drawn)	60*	-7
O=C(Nc1ccc2nc(-c3ccco3)c(-c3ccco3)nc2c1)NC1CC1	99*	-2
CC(C)C[C@@H](COCc1ccc(Cl)cc1)N1CCN(C(=O)c2ccc(C(F)(F)F)cc2)CCC1=O	99*	-1
CCOC(=O)c1ccc(NC(=O)N2CCC3(CC2)Nc2cc(F)ccc2-n2cccc23)cc1	56*	-1
CC1=C(C(=O)Nc2cccc(C(F)(F)F)c2)C(c2sccc2C)C2=C(CCCC2=O)N1 (stereo not drawn)	5	-5
CNC(=O)N1CCCC(c2cccc(C(=O)NCc3ccc(F)cc3)c2)C1 (stereo not drawn)	-2	1
COc1ccc(CNc2ccc(F)c(Cl)c2)cc1	-37	13
Cc1cc(N2CCCCC2)nc(NCCNS(=O)(=O)c2ccccc2C(F)(F)F)n1	-7	-10
CC(C)C1C(=O)N(Cc2cn(CCC3OCCO3)nn2)CCS(=O)(=O)N1Cc1ccc(-c2cccc(CO)c2)cc1 (stereo not drawn)	45	-5
CN(C)c1ccc(/C=C2/SC(=Nc3ccccc3Cl)NC2=O)cc1	54*	-69
COc1ccc2[nH]cc(CCN3CC(C(=O)Nc4nc5ccc(C)cc5s4)CC3=O)c2c1 (stereo not drawn)	56*	-2
O=C1c2ccccc2-c2onc3c(N4CCOCC4)cc(Nc4cccc(F)c4)c1c23	-6	-1
NCCCN1CCc2ccccc21	39	.
CCC(Cc1ccccc1)n1c(SCC(=O)Nc2cc(C)[nH]n2)nc2ccccc2c1=O (stereo not drawn)	11	2
CCn1ccc(C(=O)N2CCCC2c2nc(-c3cccc(C(F)(F)F)c3)no2)n1 (stereo not drawn)	88*	7
CSc1nc2c(c(Nc3ccc(N(C)C)cc3)n1)CCC2	57*	-1
O=C1c2cccnc2C(=O)N1c1ccc(N2C(=O)c3cccnc3C2=O)c(Cl)c1	63*	0
Cc1ccc(F)c(-n2nnc(C(=O)O)c2-c2ccncc2)c1	-16	2
SMILES	mHTT CaM bind	Pf apPOL block
OCCN(CCO)CC(O)Cn1c2ccc(Cl)cc2c2cc(Cl)ccc21 (stereo not drawn)	100*	0
COc1cccc(CC(=O)N2CC3CC2CC3NS(C)(=O)=O)c1 (stereo not drawn)	-4	3
CCC1(C)Oc2ccccc2C2CC(c3ccccc3)=NN21 (stereo not drawn)	44	0
O=C(Nc1ccc(O)c2c(=O)cc(-c3ccccc3Cl)oc12)c1ccc(Cl)cc1Cl	-3	1
N#CC1=C(N)N(c2ccc(Cl)cc2)C2=C(C(=O)CCC2)C1c1cccnc1 (stereo not drawn)	1	-1
Cc1ccc(C2=N/C(=C\C(Br)=C\c3ccccc3)C(=O)O2)cc1[N+](=O)[O-]	57*	2
Cc1cccc(N2CC(C(=O)NCc3ccccn3)CC2=O)c1 (stereo not drawn)	61*	-14
O=C(c1cccn2c(=O)c3cc(Cl)ccc3nc12)N1CCN(c2cccc(Cl)c2)CC1	5	-5
CCCc1nnc(NC(=O)C(CC)Sc2nnnn2-c2ccccc2)s1 (stereo not drawn)	-2	-3
O=C(NCCc1csc(C2CCN(C(=O)Nc3ccccc3F)CC2)n1)C1CC1	6	-1
N#Cc1c(N)nc(SCC(=O)c2ccc(O)c(O)c2)c(C#N)c1-c1ccc(O)cc1	31	27
O=C(c1cc2ccccc2[nH]1)N1CCC2(C1)NC(=O)N(Cc1ccc(F)cc1)C2=O (stereo not drawn)	-2	-2
N#Cc1c(SCC(=O)NC2CC2)sc2c(O)cc(=O)[nH]c12	-4	.
Cc1ccc(NC(=O)N2CCCC2c2cc(C(C)C)no2)c(Cl)c1 (stereo not drawn)	-9	-3
N#C/C(=C\c1ccc(-c2ccc3c(c2)C(=O)NC3=O)o1)c1nc2ncc(Br)cc2[nH]1	73*	-5
Nc1nc2ccccc2n1CCOc1ccc(Cl)cc1Cl	75*	-3
Cc1ccc2n1CCN(C(=O)Nc1cc(F)ccc1F)C2C(C)C (stereo not drawn)	-1	-2
CC(/C=C1\N=C(c2ccccc2C)OC1=O)=C\c1ccccc1	19	-2
O=C(Cc1nc(-c2ccccc2)n[nH]1)Nc1ccc(Cl)cc1	-6	-1
O=C(NC1CCCC1)C1CCCN(c2ncccc2-c2noc(C3CCC3)n2)C1 (stereo not drawn)	21	-7
Cc1cccc(C(=O)N2CCN(C)CC2)c1	0	1
CN1CCN(c2ccc(-c3cccc(NC(=O)c4cccs4)c3)nn2)CC1	-10	2
CCN1C(=O)C(CC(=O)NCc2ccncc2)Sc2ncccc21 (stereo not drawn)	-4	-1
O=C(O)c1n[nH]c(=O)c2ccccc12	-2	-2
O=[N+]([O-])c1ccccc1S(=O)(=O)Nc1ccc(Cl)c(Cl)c1	5	-11
SMILES	mHTT CaM bind	Pf apPOL block
Cc1cc(OCC(=O)N2N=C(C3CCCCC3)CC2(O)C(F)(F)F)ccc1Cl (stereo not drawn)	100*	1
Cc1ccc(-c2ccc([C@H]3[C@@H]4C=CCC[C@@]4(C)C(=O)N3Cc3ccccc3)c(F)c2)cc1	13	0
Cc1ccc(CN2C(=O)c3ccccc3C2C(=O)NC2CCC(C)CC2)cc1 (stereo not drawn)	1	-7
O=[N+]([O-])c1ccc(N2CCN(CC3CC=CCC3)CC2)cc1 (stereo not drawn)	14	6
COc1ccc(-c2cc(C(F)(F)F)n3ncc(C(=O)NCCCn4ccnc4)c3n2)cc1OC	21	0
COc1ccc2oc(C)c(C(C)=O)c2c1	-7	98*
O=C(Cn1c(=O)oc2ccccc21)NCc1ccccn1	-2	0
Cc1nc(CCNC(=O)C2CSCN2C(=O)c2cccnc2)cs1 (stereo not drawn)	-7	-6
Cc1ccccc1CC(=O)Nc1nnc(C2CC(=O)N(c3ccc(Cl)cc3)C2)o1 (stereo not drawn)	88*	-4
CCN(CC)CCCNC(=O)CC(C(=O)N1CCc2ccccc21)n1ccnc1 (stereo not drawn)	-2	-5
CCCn1cc(C2=CCN(C(=O)NCc3ccccc3)CC2)c2cccnc21	32	-6
COc1ccc(C)cc1NC(=O)N1CCC(c2nc(C(=O)N3CCOCC3)c(C)o2)CC1	2	0
COC(=O)c1ccc(Cl)cc1N(CCCC#N)S(=O)(=O)c1ccc(C)cc1	.	0
COc1ccc(C2CC(O)(c3ccccc3)Oc3cc(C)c(Cl)c(C)c32)cc1 (stereo not drawn)	89*	-3
Cc1ccc(C(=O)N2CCCCC2)c(C2CCN(Cc3cccs3)CC2)n1	3	5
CCCCCCCC(=O)NN1C(=O)C(=Cc2ccc(O)c(OC)c2)SC1=S	88*	-66

Compound activity as filed in PubChem BioAssay.
